Inconclusive results are not listed. Activity calls are given as the source filed them. The call rests on the fitted dose curve; in most records, active means well fitted inhibition curve with a large enough effect; inconclusive means small, poorly fitted or top-dose-only effect; inactive means flat fitted curve, though single readings scatter.
Target: DNA repair nuclease/redox regulator APEX1 (Homo sapiens) (UniProt P27695)
Experiment: qHTS Validation Assay for Inhibitors of the Human Apurinic/apyrimidinic Endonuclease 1 (APE1) (AID 1705;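 on activity change, negative = inhibition: TAMRA fluorescence gain over two minutes as APE1 cuts a quenched THF abasic duplex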)
Settings: purified APE1 endonuclease activity, fluorescence, titration; series mostly up to 57.1 µM; activity change, negative = inhibition: at the top concentration
Description: Assay Provider: David M. Wilson, III, National Institute on Aging, NIH
Screening Center PI: Austin, C.P.
Screening Center: NIH Chemical Genomics Center [NCGC]
The apurinic/apyrimidinic endonuclease APE1 is the primary mammalian enzyme responsible for the removal of abasic (or AP) sites in DNA and functions centrally in the base excision DNA repair (BER) pathway. […] Thus, targeting APE1 could improve the efficacy of current treatment paradigms by promoting selective sensitization or protection of diseased and normal cells, respectively.
Inhibition of APE1 activity was screened by utilizing double-stranded short substrate containing tetrahydrofuran (THF) abasic site labeled with rhodamine-type fluorophore (TAMRA) at the 5'-end and with non-fluorescent Black Hole Quencher-2 (BHQ-2) at the opposing 3'-end. An increase in the fluorescence intensity due to incision of the abasic site by APE1 was used to measure the enzyme activity.
1. Substrate: 50 nM final concentration of TAMRA/BHQ-2 substrate dispensed throughout the plate.
2. Enzyme: […] nM APE1 final concentration in columns 1, 2, 5-48. Column 1 is neutral (100% activity)
3. Control: Pintool transfer of control inhibitor NSC-13755 to column 2 of all assay plates. Two-fold, 16 pt dilution in duplicate to produce final concentrations in the […] uM - […] nM range.
3. Buffer columns in columns 3 and 4 were used as negative control (no enzyme).
Three uL of enzyme were dispensed to 1536-well Greiner black solid bottom plates. Compounds (23 nL) were transferred via Kalypsys pintool. The plates were incubated for 15 min at room temperature, and then 1 uL of substrate solution was added to start the reaction. The plates were immediately transferred into ViewLux High-throughput CCD imager (Perkin-Elmer) in order to measure the reaction progress in kinetic mode (three reads every 60 seconds) using 525 nm excitation and 598 nm emission fluorescence protocol. The fluorescence intensity difference between the third and the first time points was used to compute reaction progress.
On the % scale 0 is the no-effect control and ±100 the full control effect; potency means the concentration at half of the fitted maximal effect.

DNA repair nuclease/redox regulator APEX1 (Homo sapiens), sequence (P27695 whole entry, looked up): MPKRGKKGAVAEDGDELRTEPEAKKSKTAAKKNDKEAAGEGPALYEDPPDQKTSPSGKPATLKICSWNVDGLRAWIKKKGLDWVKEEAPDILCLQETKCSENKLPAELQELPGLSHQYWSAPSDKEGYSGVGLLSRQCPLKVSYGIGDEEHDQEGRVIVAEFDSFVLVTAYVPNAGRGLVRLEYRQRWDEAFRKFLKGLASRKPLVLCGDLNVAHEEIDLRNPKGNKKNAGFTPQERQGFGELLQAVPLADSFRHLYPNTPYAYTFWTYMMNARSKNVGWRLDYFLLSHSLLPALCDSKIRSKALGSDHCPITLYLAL

Structure (SMILES)	Potency	activity change, negative = inhibition
[N-]=[N+]=Nc1ccc(C(=O)CSC[C@H](NC(=O)CC[C@H](N)C(=O)O)C(=O)NCC(=O)O)cc1	20 µM (active)	
CC(=O)O[C@H]1CC2(C)[C@@H](C[C@@H](O)[C@H]3[C@@]4(C)CC[C@@H](O)[C@@H](C)[C@@H]4CC[C@@]32C)C1=C(CCC=C(C)C)C(=O)O (stereo not given in full)	39.8 µM (active)	
N=C(N)c1ccccc1		2% (inactive)
N[C@@H](Cc1ccc(F)cc1)C(=O)O		-2.45% (inactive)
Cn1c(=O)c2c(nc(/C=C/c3cccc(Cl)c3)n2C)n(C)c1=O		-10.7% (inactive)
CCCCC[C@H](CC(=O)NO)C(=O)N[C@H](C(=O)N1CCC[C@H]1CO)C(C)C		-17.1% (inactive)
COc1cc(CC(=O)O)ccc1O		0.589% (inactive)
CCCCCCCCCCCCCCCCCCOC[C@H](COP(=O)([O-])OCC[N+](C)(C)C)OC		-10.2% (inactive)
CC1CNCCN1S(=O)(=O)c1cccc2cnccc12 (stereo not given)		8.11% (inactive)
O=C(OCCN1CCOCC1)C1(c2ccccc2)CCCCC1		9.96% (inactive)
CCC1(O)CC2CN(CCc3c([nH]c4ccccc34)[C@@](C(=O)OC)(c3cc4c(cc3OC)N(C)C3[C@]45CCN4CC=C[C@@](CC)([C@@H](OC(C)=O)[C@]3(O)C(=O)OC)[C@H]45)C2)C1 (stereo not given in full)		-8.34% (inactive)
COc1ccccc1N1CCN(CCCNc2c(C)c(=O)n(C)c(=O)n2C)CC1		-4.11% (inactive)
CC(=O)[C@H]1CCC2C3CC=C4C[C@@H](OS(=O)(=O)O)CC[C@]4(C)C3CC[C@@]21C (stereo not given in full)		2.35% (inactive)
COc1ccc2c(c1)CCC1C2CC[C@@]2(C)C1CC[C@@H]2NCCCCCCN1C(=O)C=CC1=O (stereo not given in full)		-11.5% (inactive)
NCC(O)(CS(=O)(=O)O)c1ccc(Cl)cc1 (stereo not given)		-1.51% (inactive)
CNc1cc(NS(=O)(=O)c2ccc(N)cc2)nc(NC)n1		21.1% (inactive)
CSC(=N)N		8.57% (inactive)
Cc1nc(N=Nc2cc(S(=O)(=O)O)c3cc([N+](=O)[O-])cc(S(=O)(=O)O)c3c2)c(COP(=O)(O)O)c(C=O)c1O	2.82 µM (active)	
N=C(N)c1ccc(N)cc1		15.7% (inactive)
Cn1cc(C(=O)OCC2CCN(CCNS(C)(=O)=O)CC2)c2ccccc21		-6.06% (inactive)

Structure (SMILES)	Potency	activity change, negative = inhibition
CCCCCCCCCC(=O)NC(CN1CCOCC1)[C@H](O)c1ccccc1 (stereo not given in full)		-5.18% (inactive)
N#C/C(=C\c1ccc(O)c(O)c1)C(=O)NCCCNC(=O)/C(C#N)=C/c1ccc(O)c(O)c1		-24.4% (inactive)
CC[C@@H]1Cc2cc(O)ccc2C2=C1c1ccc(O)cc1C[C@H]2CC		-11.8% (inactive)
COc1cc(C(O)CO)ccc1O (stereo not given)		2.25% (inactive)
CCCC[C@@]1(C2CCCC2)Cc2cc(OCC(=O)O)c(Cl)c(Cl)c2C1=O		0.46% (inactive)
CCCCCCN(CCCCCC)C(=O)Cc1c(-c2ccc(F)cc2)[nH]c2ccccc12		-6.34% (inactive)
Cn1c(=O)[nH]c2ncn(C)c2c1=O		-2.31% (inactive)
CCCCCC[C@@H]([C@@H](C)O)n1cnc2c(N)ncnc21		8.89% (inactive)
CCN(c1nc(N)c(C(=O)N=C(N)N)nc1Cl)C(C)C		-6.61% (inactive)
O=c1ccn([C@@H]2O[C@H](COP(=O)(O)OP(=O)(O)O)[C@@H](O)[C@H]2O)c(=O)[nH]1		-9.77% (inactive)
CCCn1c(=O)c2c(ncn2C)n(CCC)c1=O		-0.496% (inactive)
Cc1ccc2c(c1)C(N1CCN(C)CC1)=Nc1cccnc1N2		7.1% (inactive)
c1ccc(CN2CCC3(CCCc4ccccc43)CC2)cc1		2.73% (inactive)
O=S(=O)(c1cccc2c(Cl)cccc12)N1CCCNCC1		-3.07% (inactive)
NC(=Nc1ccccc1)NC(=O)c1nc(Cl)c(N)nc1N		-8.94% (inactive)
CCCCCCCCCCCCCCC[C@H](O)[C@H](N)CO		-13.7% (inactive)
Nc1nc2[nH]c(=O)cnc2c(=O)[nH]1		-6.92% (inactive)
CC(/C=C/c1cccc(Oc2ccc(F)cc2)c1)N(O)C(N)=O (stereo not given)		-12.5% (inactive)
C#CCn1c(=O)c2c(ncn2C)n(C)c1=O		-2.8% (inactive)
O=c1cc(-c2ccccc2)[nH]c2nc(Cl)ccc12		-8.45% (inactive)

— PubChem BioAssay (NCATS)
